{"source": "PubChem BioAssay (NCATS)", "note": "Results filed as inconclusive are left out. Entries that show only a call come without a potency. A number with no mark means an inactive call. Calls of active or inactive are those of the source. The call rests on the fitted dose curve; in most records, active means well fitted inhibition curve with a large enough effect; inconclusive means small, poorly fitted or top-dose-only effect; inactive means flat fitted curve, though single readings scatter.", "data": [{"biological_target": "Calcium and integrin-binding protein 1 (Homo sapiens) (UniProt Q99828)", "sequence (Q99828 whole entry, looked up)": "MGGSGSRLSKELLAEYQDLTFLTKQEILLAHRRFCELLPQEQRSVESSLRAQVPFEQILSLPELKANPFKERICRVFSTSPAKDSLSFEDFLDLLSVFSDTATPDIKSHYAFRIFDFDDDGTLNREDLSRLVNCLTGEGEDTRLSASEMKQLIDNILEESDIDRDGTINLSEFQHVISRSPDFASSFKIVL", "assay": "Primary qHTS for Identification of Calcium Integrin Binding Protein 1 (CIB1) Competitor (AID 1508620);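 further: GST tagged CIB1 binding a fluorescein labelled alphaIIb integrin peptide tracer; top concentration of the series differs between compounds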", "settings": "CIB1-GST / FITC-alphaIIb peptide fluorescence polarization; series mostly up to 114 µM", "summary_of_the_method": "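Fluorescence polarization competition: CIB1-GST (1 uM final) preincubated with compound 15 min at room temperature, then FITC-labeled alphaIIb peptide (100 nM final) added for another 15 min. Polarization read at Ex 480/Em 540.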", "values": [{"compound": "C=CC1(C)C=C2CCC3C(C)(C)C(O[C@@H]4O[C@@H](CO)[C@H](O)[C@H]4O)CCC3(C)C2CC1O[C@@H]1O[C@H](C)[C@H](O)[C@H](O)[C@H]1O", "note": "(stereo partly drawn)", "Potency": "inactive"}, {"compound": "O=C(/C=C/c1ccccc1)OC[C@]12O[C@H]1[C@@H](O)[C@@H]1C=CO[C@@H](O[C@@H]3O[C@H](CO)[C@@H](O)[C@H](O)[C@H]3O)[C@@H]12", "Potency": "inactive"}, {"compound": "C[C@@H]1O[C@@H](O[C@H]2[C@H](O[C@H]3[C@H](O)[C@@H](C(=O)O)O[C@@H](O[C@H]4CC[C@@]5(C)C(CC[C@]6(C)C5CC[C@]57OC[C@@]8(CCC(C)(C)CC85)[C@H](O)C[C@]76C)C4(C)C)[C@@H]3O[C@@H]3O[C@H](CO)[C@@H](O[C@@H]4OC[C@@H](O)[C@H](O)[C@H]4O)[C@H](O)[C@H]3O)O[C@H](CO)[C@H](O)[C@@H]2O)[C@H](O)[C@H](O)[C@H]1O", "note": "(stereo partly drawn)", "activity change, negative = inhibition": "2.06% [at 12.4 µM]"}, {"compound": "CC(=O)N1CCN(Cc2ccc([C@H](C)Nc3nccc(N4C(=O)OC[C@@H]4C(C)C)n3)cc2)CC1", "Potency": "inactive"}, {"compound": "CC12CCC3c4ccc(OC5OC(C(=O)O)C(O)C(O)C5O)cc4CCC3C1CCC2O", "note": "(stereo not drawn)", "Potency": "inactive"}, {"compound": "COc1ccc(/C=C\\C(=O)O)c(O[C@@H]2O[C@H](CO)[C@@H](O)[C@H](O)[C@H]2O)c1", "Potency": "inactive"}, {"compound": "O=C1CC2(CCCC2)[C@H](O)C(=O)N1CCCCN1CCN(c2ncccn2)CC1", "Potency": "inactive"}, {"compound": "COc1cc2c(cc1OC)N1C(=O)C[C@]34C=CCN5CC[C@@H]2[C@@H](CC3)[C@]514", "Potency": "inactive"}]}]}
